In PubChem BioAssay (Tox21) one finds Potency data, which are given here for nine molecules.

Records with an inconclusive call do not appear. Activity calls are given as the source filed them. Unless noted, calls follow the shape of the full dose curve.

Assay [1] can be described thus: Nuclear factor erythroid 2-related factor 2/antioxidant responsive element (Nrf2/ARE) small molecule agonists: qHTS cell viability counter screen in human keratinocytes (AID 1919968; active = well fitted curve in the direction sought with a large enough effect in the repeat runs; an effect the other way counts as inactive or inconclusive; also: nearly all actives have a fitted effect of over 55% in size; also: potency is read from the fitted curve at half-maximal effect). Summed up:
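Measured as CellTiter-Fluor fluorescence, this readout tracks cytotoxicity in the same wells as the ARE-luciferase screen. HaCaT reporter cells (1,500/well) received compounds after a 5 h pre-incubation and were exposed for 23 h.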

The nature of assay [2]: Nuclear factor erythroid 2-related factor 2/antioxidant responsive element (Nrf2/ARE) small molecule agonists: luciferase reporter gene qHTS assay in human keratinocytes (AID 1919969). Also: nearly all actives have a fitted effect of over 35% in size.
For assay [3], the target named is Gonadotropin-releasing hormone receptor (Homo sapiens) (UniProt P30968). As to the kind of experiment: Human gonadotropin-releasing hormone receptor (GnRHR) small molecule agonists, calcium flux assay in GnRHR-HEK293 cells (AID 1920063). Also: nearly all actives have a fitted effect of over 35% in size. The method, boiled down: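 Fluorescence kinetics (480 nm excitation, 540 nm emission; 3 min, 1 s steps) report calcium mobilisation in human GnRHR-HEK293 cells in agonist mode. Dye incubation: 1 h, 37 C.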
Sequence of Gonadotropin-releasing hormone receptor (Homo sapiens) (P30968 whole entry, looked up): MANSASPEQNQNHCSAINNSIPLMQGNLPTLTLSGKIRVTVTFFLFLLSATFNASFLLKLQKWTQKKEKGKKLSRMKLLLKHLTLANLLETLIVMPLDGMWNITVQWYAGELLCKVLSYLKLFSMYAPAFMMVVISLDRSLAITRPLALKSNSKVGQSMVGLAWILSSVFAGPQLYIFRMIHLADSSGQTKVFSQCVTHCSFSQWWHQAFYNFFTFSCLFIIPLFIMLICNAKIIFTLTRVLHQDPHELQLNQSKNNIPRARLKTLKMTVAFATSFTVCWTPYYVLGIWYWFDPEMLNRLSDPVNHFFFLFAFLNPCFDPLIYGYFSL

Assay [4] deals with KiSS-1 receptor (Homo sapiens) (UniProt Q969F8). Description: Human kisspeptin (KISS1R) small molecule agonists, calcium flux assay in KISS1R-HEK293 cells (AID 1920064; active = well fitted curve in the direction sought with a large enough effect in the repeat runs; an effect the other way counts as inactive or inconclusive). The method, boiled down: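 Measures KISS1R agonism through calcium-sensitive dye fluorescence in stably transfected HEK293 cells, read for 3 min after pin-tool compound delivery; 15-point titrations in triplicate.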
Sequence of KiSS-1 receptor (Homo sapiens) (Q969F8 whole entry, looked up): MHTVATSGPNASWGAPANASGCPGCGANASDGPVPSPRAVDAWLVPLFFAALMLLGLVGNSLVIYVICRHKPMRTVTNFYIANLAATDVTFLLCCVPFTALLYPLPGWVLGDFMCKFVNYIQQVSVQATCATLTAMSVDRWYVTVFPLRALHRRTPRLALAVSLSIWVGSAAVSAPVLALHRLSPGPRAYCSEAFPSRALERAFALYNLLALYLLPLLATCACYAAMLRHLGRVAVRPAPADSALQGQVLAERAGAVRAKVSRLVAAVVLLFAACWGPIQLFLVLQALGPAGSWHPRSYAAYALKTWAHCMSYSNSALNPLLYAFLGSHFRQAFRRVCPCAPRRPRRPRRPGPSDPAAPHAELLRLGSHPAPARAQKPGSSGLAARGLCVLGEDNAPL

Assay [5] in a line: p53 small molecule agonists, cell-based qHTS assay with human liver microsomes (AID 1963577). Summed up: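 Fluorescence of the beta-lactamase reporter in p53RE-bla cells, detected with LiveBLAzer substrate (2 h, room temperature, dark), served as the read-out after 16 h compound exposure at 37 C with human liver microsomes and NADPH, each 0.5 mg/mL final.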
Assay [6] is described as follows: p53 small molecule agonists, cell-based qHTS assay with rat liver microsomes (AID 1963578). Summed up:
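Cells carrying a p53 response element–beta-lactamase reporter were plated and rested 5 h, then dosed with compound in DMSO plus rat liver microsomes and NADPH, each at 0.5 mg/mL final. After 16 h at 37 C, LiveBLAzer substrate was added for 2 h.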

Assay [7] can be described thus: p53 small molecule agonists, cell-based qHTS assay with human liver microsomes: qHTS cell viability counter screen (AID 1963579). Also: nearly all actives have a fitted effect of over 45% in size. The method, boiled down:
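Cytotoxicity counter screen: p53RE-bla, 4,000 cells/well; 5 h settle, 37 C/5% CO2; cpd + HLM 0.5 mg/mL + NADPH 0.5 mg/mL (final); 16 h, 37 C; CellTiter-Glo, 30 min RT, luminescence.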

The nature of assay [8]: p53 small molecule agonists, cell-based qHTS assay with rat liver microsomes: qHTS cell viability counter screen (AID 1963580). Also: nearly all actives have a fitted effect of over 45% in size. Summed up:
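HCT-116 p53RE-bla, 4,000 cells/well, 5 h pre-incubation; cpd + rat liver microsomes 0.5 mg/mL + NADPH 0.5 mg/mL (final); 16 h, 37 C; CellTiter-Glo, 30 min RT; luminescence.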

The nature of assay [9]: p53 small molecule agonists, cell-based qHTS assay: qHTS cell viability counter screen (AID 1963581). Also: nearly all actives have a fitted effect of over 45% in size. Summed up:
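In the same plates used for the p53 bla reporter, HCT-116 cells given compounds for 16 h at 37 C received CellTiter-Glo; luminescence was recorded 30 min later at room temperature.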

A short description of assay [10]: p53 small molecule agonists, cell-based qHTS assay (AID 1963582; active = well fitted activation curve with a large enough effect in the signal ratio in the repeat runs, not every such curve was filed as active; the % refers to the signal ratio). The method, boiled down:
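Compounds are pin-transferred in DMSO onto p53RE-bla cells and incubated 16 h at 37 C. The B/G FRET beta-lactamase substrate is then applied for 2 h at RT and fluorescence recorded.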

Assay [11] has as its target 5-hydroxytryptamine receptor 2A (Homo sapiens) (UniProt P28223). As to the kind of experiment: 5-hydroxytryptamine receptor 2A (HTR2A) small molecule antagonists, cell-based qHTS assay (AID 1963586). Also: nearly all actives have a fitted effect of over 45% in size. The method, boiled down:
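Antagonist-mode intracellular calcium assay: DOI (4 nM) added after 5 min compound pre-incubation at room temperature to dye-loaded HTR2A-CHO cells. Fluorescence followed for 3 min, sampled every second.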

For assay [12] the target is unchanged. As to the kind of experiment: 5-hydroxytryptamine receptor 2A (HTR2A) small molecule agonists, cell-based qHTS assay (AID 1963587). Also: nearly all actives have a fitted effect of over 30% in size. The method, boiled down:
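Kinetic calcium-flux fluorescence (2 min, 1 sec intervals) after compound addition in agonist mode. HTR2A-CHO cells were cultured 18 h, then dye-loaded 1 h at 37 C.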

For assay [13], the target named is Muscarinic acetylcholine receptor M1 (Homo sapiens) (UniProt P11229). As to the kind of experiment: Cholinergic receptor muscarinic 1 (CHRM1) small molecule antagonists, cell-based qHTS assay (AID 1963588). Also: nearly all actives have a fitted effect of over 40% in size. The method, boiled down:
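CHRM1-CHO calcium-flux assay, antagonist mode. Cells were seeded 18 h, dye-loaded 1 h at 37 C and given compound for 5 min at RT, then acetylcholine was added at 50nM. FDSS fluorescence was read 3 min; 15 concentrations, three runs.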

The target is the same in assay [14]. Description: Cholinergic receptor muscarinic 1 (CHRM1) small molecule agonists, cell-based qHTS assay (AID 1963589). Also: nearly all actives have a fitted effect of over 35% in size. The method, boiled down: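 Each compound was tested at 15 concentrations across three independent runs on dye-loaded CHO cells stably expressing human CHRM1, reading intracellular calcium fluorescence kinetically at 1 sec intervals.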
A short description of assay [15]: cAMP Responsive Elements (CRE) small molecule agonists, cell-based qHTS assay (AID 1963590). The method, boiled down:
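Cell line: CRE-bla HEK 293T; medium DMEM/10% dialyzed FBS/0.1 mM NEAA/1 mM pyruvate/25 mM HEPES; 3 h compound exposure; beta-lactamase FRET readout after 2 h substrate loading at RT.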

Assay [16] deals with Beta-2 adrenergic receptor (Homo sapiens) (UniProt P07550). As to the kind of experiment: Adrenergic beta2 receptor (ADRB2) small molecule antagonists, cell-based qHTS assay (AID 1963592). Also: series mostly up to about 92 µM; nearly all actives have a fitted effect of over 50% in size. The method, boiled down:
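Cells (CHO, stable ADRB2 overexpression) incubated 18-20hr at 37C; compounds added from DMSO; agonist mix (1nM isoproterenol, 100uM IBMX, 25uM Ro-20-1724) added; 0.5hr RT; d2-cAMP and anti-cAMP-cryptate added; 1hr RT; 665/615 nm read.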

For assay [17], the target named is D(2) dopamine receptor (Homo sapiens) (UniProt P14416). As to the kind of experiment: Dopamine D2 receptor (DRD2) small molecule agonists, cell-based qHTS assay (AID 1963594). Also: nearly all actives have a fitted effect of over 35% in size. Summed up: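 cAMP accumulation in DRD2-HEK293 cells measured by HTRF after 1 h detection; compounds added 10 min before NKH477 (200nM […]) forskolin-analogue stimulation, 30 min at room temperature, with Ro20-1724 present at 0.1 mM final.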
Sequence of D(2) dopamine receptor (Homo sapiens) (P14416 whole entry, looked up): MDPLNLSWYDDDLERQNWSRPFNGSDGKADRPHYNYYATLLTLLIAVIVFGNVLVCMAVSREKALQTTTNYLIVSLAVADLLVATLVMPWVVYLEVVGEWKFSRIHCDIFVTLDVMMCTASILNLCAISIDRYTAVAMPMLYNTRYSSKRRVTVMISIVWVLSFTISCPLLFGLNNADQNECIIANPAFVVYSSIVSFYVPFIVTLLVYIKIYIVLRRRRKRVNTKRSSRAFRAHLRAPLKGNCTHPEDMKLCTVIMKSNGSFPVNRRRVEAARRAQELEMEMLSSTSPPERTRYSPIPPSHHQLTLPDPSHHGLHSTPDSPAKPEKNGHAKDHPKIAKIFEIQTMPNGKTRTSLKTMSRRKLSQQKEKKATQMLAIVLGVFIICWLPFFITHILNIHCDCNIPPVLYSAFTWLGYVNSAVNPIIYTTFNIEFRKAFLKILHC

Assay [18] has the same target. Description: Dopamine D2 receptor (DRD2) small molecule antagonists, cell-based qHTS assay (AID 1963595; active = well fitted inhibition curve with a large enough effect in the signal ratio in the repeat runs, with a control signal flat; the % refers to the signal ratio). Summed up:
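Readout: HTRF cAMP, cAMP-d2 competing with cellular cAMP for anti-cAMP cryptate, read after 1 h. Cells: DRD2-HEK293. Conditions: 0.1 mM Ro20-1724, 12 nM quinpirole, 200 nM NKH477, 30 min RT.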

Assay [19] in a line: G protein-coupled receptor (GPCR) small molecule agonists, calcium flux assay: HEK293 wild type cell line counter screen (AID 1920065). Summed up:
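Readout: fluorescence at 480 nm excitation/540 nm emission, sampled at 1 s intervals for 3 min. Cells had been cultured 18 h, then dye-loaded 1 h at 37 C before compound or ATP addition.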

A short description of assay [20]: cAMP Responsive Elements (CRE) small molecule antagonists, cell-based qHTS assay (AID 1963591; active = well fitted inhibition curve with a large enough effect in the signal ratio in the repeat runs, not every such curve was filed as active; the % refers to the signal ratio; also: potency is read from the fitted curve at half-maximal effect). Summed up: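 Inhibition of NKH477-driven (0.25 uM final) CRE-beta-lactamase signal in HEK293T cells, 3 h compound exposure at 37 °C, detected by FRET substrate fluorescence.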

Sequence of Muscarinic acetylcholine receptor M1 (Homo sapiens) (P11229 whole entry, looked up): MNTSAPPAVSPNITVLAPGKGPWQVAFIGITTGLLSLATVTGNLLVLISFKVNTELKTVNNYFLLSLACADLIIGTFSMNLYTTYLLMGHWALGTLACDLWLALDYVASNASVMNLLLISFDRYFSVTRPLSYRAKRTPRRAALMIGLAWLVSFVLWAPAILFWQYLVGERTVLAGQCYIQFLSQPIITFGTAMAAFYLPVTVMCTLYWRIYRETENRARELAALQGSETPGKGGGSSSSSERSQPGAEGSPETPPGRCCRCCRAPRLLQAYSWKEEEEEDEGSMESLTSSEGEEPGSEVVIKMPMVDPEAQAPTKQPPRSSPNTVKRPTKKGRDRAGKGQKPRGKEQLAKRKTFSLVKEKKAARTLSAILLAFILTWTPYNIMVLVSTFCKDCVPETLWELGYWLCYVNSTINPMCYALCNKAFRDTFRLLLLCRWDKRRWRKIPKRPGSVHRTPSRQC
Sequence of Beta-2 adrenergic receptor (Homo sapiens) (P07550 whole entry, looked up): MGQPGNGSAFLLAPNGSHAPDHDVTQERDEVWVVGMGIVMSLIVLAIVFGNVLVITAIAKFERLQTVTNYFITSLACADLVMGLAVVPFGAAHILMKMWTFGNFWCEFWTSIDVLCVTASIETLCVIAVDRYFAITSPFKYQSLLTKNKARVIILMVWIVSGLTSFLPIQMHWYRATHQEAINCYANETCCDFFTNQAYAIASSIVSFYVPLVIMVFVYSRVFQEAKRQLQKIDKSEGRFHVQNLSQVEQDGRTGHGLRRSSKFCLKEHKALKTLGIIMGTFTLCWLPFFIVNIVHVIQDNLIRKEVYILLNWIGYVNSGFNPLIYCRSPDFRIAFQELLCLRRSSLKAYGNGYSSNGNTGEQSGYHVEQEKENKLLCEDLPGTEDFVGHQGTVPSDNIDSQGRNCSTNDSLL
Sequence of 5-hydroxytryptamine receptor 2A (Homo sapiens) (P28223 whole entry, looked up): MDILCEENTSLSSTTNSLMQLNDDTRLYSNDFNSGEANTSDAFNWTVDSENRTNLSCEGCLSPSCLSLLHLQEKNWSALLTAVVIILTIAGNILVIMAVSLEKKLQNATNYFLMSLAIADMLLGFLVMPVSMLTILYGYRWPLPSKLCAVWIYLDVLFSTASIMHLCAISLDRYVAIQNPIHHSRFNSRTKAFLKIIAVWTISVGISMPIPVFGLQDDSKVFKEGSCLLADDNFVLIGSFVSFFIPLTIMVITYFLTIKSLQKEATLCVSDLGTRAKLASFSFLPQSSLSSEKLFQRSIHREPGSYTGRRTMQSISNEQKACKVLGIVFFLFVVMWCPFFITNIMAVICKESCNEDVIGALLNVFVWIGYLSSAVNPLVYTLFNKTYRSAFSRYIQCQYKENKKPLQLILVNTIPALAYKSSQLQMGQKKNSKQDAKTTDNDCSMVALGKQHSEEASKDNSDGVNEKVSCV

On to `CN/C(=N\[N+](=O)[O-])NCc1cnc(Cl)s1`, for which the Potency entry in assay [1], in assay [2], in assay [3], in assay [4], in assay [5] and in assay [6] was “inactive” each time. Moreover, the Potency result in assay [7], in [8], in [9], in assay [10], in assay [11] and in assay [12] was “inactive” each time. Also, the Potency result in [13], in [14], in assay [15], in assay [16], in assay [17] and in assay [18] was “inactive” in each case.

Regarding `Cc1ccccc1CO[C@@H]1C[C@@]2(C(C)C)CC[C@]1(C)O2`, the Potency result in assay [1], in assay [2], in assay [3], in assay [4], in assay [19] and in [9] was “inactive” each time. The Potency entry in [11], in [12], in assay [13], in assay [14], in assay [16] and in assay [17] was “inactive” in each case. Besides, in [18], the Potency entry is “inactive”.

Consider `CCCC[N+](CCCC)(CCCC)CCCC`, for which the Potency result in assay [1], in assay [2], in assay [3], in assay [4], in assay [5] and in assay [7] was “inactive” each time. The Potency entry in assay [8], in [9], in assay [11], in assay [12], in [13] and in assay [14] was “inactive” in each case. The Potency entry in [20], in assay [16], in assay [17] and in assay [18] was “inactive” in each case.

Consider `Cc1ccc(S(=O)(=O)N[C@@H](CCCCN)C(=O)CCl)cc1`, for which the Potency result in [1], in [2], in assay [3], in assay [4], in assay [19] and in [8] was “inactive” in each case. Further, the Potency entry in assay [9], in assay [12], in [13], in [14], in assay [15] and in [20] was “inactive” in each case. In addition, the Potency entry in [16], in [17] and in [18] was “inactive” each time.

As for `CCCN(CCC)C(=O)Cc1c(-c2ccc(Cl)cc2)nc2ccc(Cl)cn12`, the Potency entry in [1], in assay [2], in assay [3], in assay [4], in assay [5] and in assay [7] was “inactive” each time. The Potency entry in assay [8], in assay [9], in assay [10], in assay [12], in [13] and in assay [14] was “inactive” in each case. Moreover, the Potency result in [16], in [17] and in [18] was “inactive” each time.

As to `O=C(O)C(F)(F)C(F)(F)C(F)(F)C(F)(F)C(F)(F)C(F)(F)C(F)(F)C(F)(F)C(F)(F)F`, the Potency entry in [1], in assay [2], in assay [3], in [4], in assay [5] and in [6] was “inactive” in each case. Moreover, the Potency result in assay [7], in assay [9], in [10], in assay [11], in assay [12] and in [13] was “inactive” each time. For the same molecule, the Potency result in assay [14], in assay [15], in assay [20], in assay [16] and in [18] was “inactive” each time.

Consider `O=C(Nc1ccc2[nH]ccc2c1)c1cc2cc(F)ccc2n1Cc1cccc(F)c1`, for which the values for the Potency in assay [1] and in [20] were 24.3 µM (active) and 61.1 µM (active), respectively. The Potency result in assay [2], in assay [3], in assay [4], in assay [6], in assay [8] and in assay [11] was “inactive” each time. The Potency result in assay [12], in [13], in [15] and in [16] was “inactive” each time.

As to `Brc1ccccc1`, the Potency entry in assay [1], in assay [2], in assay [3], in assay [4], in [5] and in assay [6] was “inactive” throughout. Also, the Potency entry in assay [7], in assay [8], in assay [9], in assay [10], in assay [15] and in [20] was “inactive” each time. For the same molecule, the Potency entry in [16], in assay [17] and in assay [18] was “inactive” throughout.

With `CCN[C@H](C)Cc1cccc(C(F)(F)F)c1`, the Potency entry in assay [1], in [2], in [3], in [4], in [19] and in [8] was “inactive” in each case. The Potency entry in assay [9], in assay [15], in [20] and in assay [17] was “inactive” throughout.
